IL-1B inflam inh – inhibitors of inflammasome signaling (IL-1 beta secretion); THP-1 LPS/ATP IL-1B secretion, AlphaLISA, 16 h; stronger effect = lower value; actives 4.7% (n = 360,000); activity change, % at 57.5 µM; in the data active = activity change below about -50%; inconclusive = mostly about -30% to -49%
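THP-1 cells pretreated 1 hr with compounds (up to 57.5 uM final), then stimulated with LPS (250 ng/mL final) plus ATP (1.25 mM final); secreted IL-1B measured by AlphaLISA after 16 hr, decreased signal indicating inhibition.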
uPA surface inh – inhibitors of cell surface uPA generation. cell surface uPA generation assay, qHTS. Potency, µM (highest dose often 38.3 µM), for the others: at the highest dose activity change, negative = inhibition, most hits filed as inhibitors. actives 0.31% (n = 330,000). AID 540303; active = well fitted inhibition curve with a large enough effect; inconclusive = small, poorly fitted or top-dose-only effect; inactive = no such curve, though single readings can be large or run the other way; tested in mouse RAW 264.7 cells; also: potency is read from the fitted curve at half-maximal effect; nearly all actives have a fitted effect of over 55% in size
TDP1 cell CPT – DT40-hTDP1 cell growth loss with CPT. chicken DT40 Tdp1-/-;hTDP1 cells + 20 nM CPT, ATP luminescence, 48 h. Potency, µM (doses to about 46.2 µM), for the others: at the highest dose activity change, negative = growth inhibition, actives largely listed as inhibitors. actives 12% (n = 420,000). AID 686979; also: potency is read from the fitted curve at half-maximal effect; nearly all actives have a fitted effect of over 55% in size
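Cell growth measured by CellTiter-Glo luminescence after a minimum 48 h, 37 C compound exposure with 20 nM CPT in Tdp1-knockout DT40 cells stably expressing hTDP1, seeded 400/well; qHTS titration format.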
HT1080-NT tox – kills 2HG-producing HT-1080-NT fibrosarcoma cells; actives 1.6% (n = 360,000); HT-1080-NT fibrosarcoma viability, CellTiter-Glo ATP luminescence, 48 h; Potency, µM (top dose mostly 46.1 µM), inactives show at the top dose activity, negative = less viability, usual class: cytotoxic;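 also: NT is the 2HG producing partner of a matched IDH1 knockdown line; potency is read from the fitted curve at half-maximal effect; 0% = DMSO-treated cells and -100% = media-only wells without cells; nearly all actives have a fitted effect of over 55% in size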
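Read-out is CellTiter-Glo luminescence after 10 minutes at room temperature, following 48 hours' compound treatment of HT-1080-NT cells (750 cells/well, RPMI, 5% FBS, 37 degrees C).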
DT40 TDP1 no CPT – qHTS for Inhibitors of human tyrosyl-DNA phosphodiesterase 1 (TDP1): qHTS in cells in absence of CPT | DT40 Tdp1-/- hTDP1 cells, no CPT, ATP luminescence, 48 h | Potency, µM (highest dose often 46.2 µM), inactives show at the top dose activity change, negative = growth inhibition, usual class: inhibitors | actives 15% (n = 420,000) | AID 686978, 2013; also: potency is read from the fitted curve at half-maximal effect; nearly all actives have a fitted effect of over 55% in size
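Chicken DT40 Tdp1-/- cells complemented with human TDP1, screened without camptothecin (DMSO vehicle only), 400 cells/well. Compounds pin-transferred, cells incubated at 37 °C for at least 48 hr. Growth read as ATP-dependent luminescence (CellTiter-Glo, 30 min at RT).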
HT1080 IDH1KD tx – kills HT-1080 cells with IDH1 knockdown. HT-1080 IDH1 knockdown viability, ATP luminescence, 48 h. Potency, µM (titrated, usually from 46.1 µM), without a hit: top-dose activity, negative = toxicity, actives largely listed as cytotoxic. actives 2% (n = 360,000);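 also: potency is read from the fitted curve at half-maximal effect; 0% = DMSO wells and -100% = cell-free medium wells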
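HT-1080-IDH1KD cells (IDH1 knocked down), 750/well in RPMI with 5% FBS, treated with compound 48 h at 37 degrees C. Viability by CellTiter-Glo luminescence, normalised to DMSO and no-cell wells; concentration-response curves classed.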
* hit, by the source's call; ! = a repeat was not active. Only some compounds are listed: those with a hit (about 19% of all), similar ones and a draw of the others. Unless noted, calls follow the shape of the dose curve; as a rule, active = well fitted curve in the direction sought with a large enough effect; inconclusive = small, poorly fitted or top-dose-only effect, or another doubt; inactive = no such curve, though single readings can be large; an effect the other way counts as inactive or inconclusive. Unless noted, % is scaled to controls: 0 for no effect and ±100 for the full control effect.

Screening CCC(C)c1ccccc1OCC(=O)Nc1ccc(S(=O)(=O)Nc2cc(C)on2)cc1 (centres undefined) returned TDP1 cell CPT -14% and DT40 TDP1 no CPT -22%.
Screening COc1cc(OC)nc(Nc2nc(C(N)Cc3ccc(Cl)cc3)cs2)n1 (centres undefined) returned IL-1B inflam inh -89*, TDP1 cell CPT 23µM*, HT1080-NT tox 23µM*, DT40 TDP1 no CPT 15µM* and HT1080 IDH1KD tx inconclusive.
For CCCCC[C@H](O)/C=C/[C@@H]1[C@H]2C/C(=C/CCCC(=O)O)C[C@H]2C[C@H]1O the results were TDP1 cell CPT -25% and DT40 TDP1 no CPT -13%.
Screening COc1ccc(-n2c(=O)c3ccc(C(=O)NCc4ccc(C)cc4)cc3n(CC(=O)Nc3cccc(F)c3)c2=O)cc1 returned TDP1 cell CPT 13µM* and DT40 TDP1 no CPT inconclusive.
For CCN(CCS(=O)(=O)c1ccc(Br)cc1)Cc1nc2ccccc2c(=O)[nH]1 the results were IL-1B inflam inh -52*, uPA surface inh inconclusive, TDP1 cell CPT -17%, HT1080-NT tox -8%, DT40 TDP1 no CPT inconclusive and HT1080 IDH1KD tx -7%.
Screening CCOc1ccc(N(C(=O)c2ccccc2F)S(=O)(=O)c2ccc3c(c2)n(C)c(=O)n3C)cc1 returned TDP1 cell CPT -8% and DT40 TDP1 no CPT -14%.
For S=c1[nH]nc(COc2ccccc2)n1-c1ccc(Cl)cc1 the results were IL-1B inflam inh 20, uPA surface inh -6%, TDP1 cell CPT 14%, HT1080-NT tox 2%, DT40 TDP1 no CPT 23µM* and HT1080 IDH1KD tx 0%.
For COc1ccc(CCNC(=O)c2ccc(Cn3c(SCc4ccccc4)nc4cccnc43)cc2)cc1 the results were TDP1 cell CPT inconclusive and DT40 TDP1 no CPT 2.9µM*.
Screening Cn1ncc2c(Nc3cccc([N+](=O)[O-])c3)ncnc21 returned IL-1B inflam inh -1, uPA surface inh -18%, TDP1 cell CPT -19%, HT1080-NT tox 16%, DT40 TDP1 no CPT inconclusive and HT1080 IDH1KD tx 11%.
Screening COc1ccccc1CNC(=O)C(C)n1nc(C)n2c(cc3occc32)c1=O (centres undefined) returned IL-1B inflam inh -11, uPA surface inh -2%, TDP1 cell CPT inconclusive, HT1080-NT tox 7%, DT40 TDP1 no CPT -20% and HT1080 IDH1KD tx 18%.
For Cc1ccccc1CN(C)CC(=O)NC(C)CCc1ccccc1 (centres undefined) the results were IL-1B inflam inh -8, uPA surface inh 3%, TDP1 cell CPT inconclusive, HT1080-NT tox 2%, DT40 TDP1 no CPT 16µM* and HT1080 IDH1KD tx -20%.
Screening COc1ccccc1/C=C1\SC(=S)N(CCC(=O)Nc2cc(C)on2)C1=O returned IL-1B inflam inh -12, uPA surface inh -2%, TDP1 cell CPT -19%, HT1080-NT tox -1%, DT40 TDP1 no CPT inconclusive and HT1080 IDH1KD tx 16%.
Screening CC(=O)c1cccc(NC(=O)N2CCC(CN3CCCCC3)CC2)c1 returned TDP1 cell CPT 20% and DT40 TDP1 no CPT 3%.
For COc1ccc(-c2noc(CSc3nc4ccccc4c(=O)n3-c3ccccc3)n2)cc1 the results were IL-1B inflam inh 37, uPA surface inh -1%, TDP1 cell CPT inconclusive, HT1080-NT tox -1%, DT40 TDP1 no CPT inconclusive and HT1080 IDH1KD tx -2%.

Compound activity as filed in PubChem BioAssay.
